40 compounds from PubChem BioAssay (Tox21) can be followed below.

Inconclusive results are not listed. Entries that show only a call come without a potency. A number with no mark means an inactive call. Active and inactive are the calls of the source. Calls come from the whole dose curve; as a rule, active = well fitted activation curve with a large enough effect in the repeat runs; inconclusive = weak or mixed curves; inactive = flat fitted curve, though single readings scatter.
Potency is the fitted concentration of half-maximal effect.

The nature of the assay: A CellTox Green Cytotoxicity Assay to monitor cytotoxicity in HepG2 cells - 8 hour (AID 1224890). Note: nearly all actives have a fitted effect of over 45% in size. The following applies: CellTox Green fluorescence; series mostly up to 76.8 µM. The source says:
National Center for Advancing Translational Sciences [NCATS]
NIH Chemical Genomics Center [NCGC]
U.S. Environmental Protection Agency [EPA]
National Institutes of Environmental Health Sciences [NIEHS]
National Toxicology Program [NTP]
Cell-based models are critical for drug discovery. Determining the natural cytotoxic effects resulting from test compounds is an essential research activity. A CellTox Green Cytotoxicity Assay to monitor cytotoxicity in real time of continues cell culture during 40 hours of the compound treatment was used to screen Tox21 10K library compounds in HepG2 cells. CellTox Green Cytotoxicity Assay is a nonlytic, homogeneous, biofluorescent method to measure cytotoxicity in cell culture after experimental manipulation. The assay system uses a proprietary asymmetric cyanine dye that is excluded from viable cells but preferentially stains the dead cell's DNA. […] Viable cells produce no appreciable increases in fluorescence. Therefore, the fluorescence signal produced by the binding interaction with dead cell DNA is proportional to cytotoxicity.
The mixture of HepG2 cell suspension and reagents were dispensed at 600cells/6 ul/well in 1536-well tissue culture treated black solid bottom plates using a Multidrop dispenser. After the assay plates were incubated at a 37 C/5% CO2 incubator for 5 hours, 23 nL of compounds dissolved in DMSO, positive and negative controls was transferred to the assay plate by a pintool work station. The plates were incubated at 37 C for 40 hours. The fluorescence intensity were measured at 0h, 8h, 16h, 24h, 32h and 40h time points using ViewLux plate reader during compound treatment.
As for `CCCc1ccccc1`, the Potency result was “inactive”.
Consider `CCOC(=O)C1=NN(c2ccccc2)C(=O)C1`, for which the Potency result was “inactive”.
As for `CCCCOC(=O)/C=C\C(=O)OCCCC`, the Potency result was “inactive”.
The same measure, in the same setting: as for `Cc1ncsc1CCO`, the entry is “inactive”.
Take `CC(C)(Oc1ccc(Cl)cc1)C(=O)OCCCOC(=O)C(C)(C)Oc1ccc(Cl)cc1`: the Potency result was “inactive”.
In the case of `CC(C)CCCC(C)CCO` (stereo not given), the Potency entry was “inactive”.
As to `Cc1cc(O)ccc1N`, the Potency entry is “inactive”.
With `CC(C)(C)C1CCCCC1O` (stereo not given), the Potency entry was “inactive”.
Still for that read-out and setting: under `CC(=O)O[C@H]1C[C@@H]2CC[C@@H]3[C@H](CC[C@@]4(C)[C@H]3C[C@H]([N+]3(C)CCCCC3)[C@@H]4OC(C)=O)[C@@]2(C)C[C@@H]1N1CCCCC1` stands “inactive”.
Same read-out and setting: under `CC[C@]12CCCN3CCc4c(n(c5ccccc45)C(=O)C1)[C@@H]32` stands “inactive”.
Consider `CN1CCN(C2=Nc3ccccc3Sc3ccc(Cl)cc32)CC1`, for which the Potency entry was “inactive”.
`N[C@H]1C(O)O[C@H](CO)[C@H](O)[C@@H]1O` (stereo not given in full): the Potency result was “inactive”.
Regarding `CCCCCCOC(=O)CCC`, the Potency result is “inactive”.
Take `CCN(CC)CCOC(=O)C1(c2ccccc2)CCCC1`: the Potency entry is “inactive”.
Still for that read-out and setting: under `Cc1cccc(Oc2ccccc2)c1` stands “inactive”.
In the case of `C[C@H](CCC(=O)O)[C@H]1CC[C@H]2[C@@H]3[C@H](O)C[C@@H]4C[C@H](O)CC[C@]4(C)[C@H]3CC[C@]12C`, the Potency entry is “inactive”.
Turning to `CC(=O)Nc1ccc(/C=N/NC(N)=S)cc1`, the Potency result was “inactive”.
As to `CC1=CCC(C(C)C)C=C1` (stereo not given), the Potency result was “inactive”.
With `O=C(O)C1CCC(C(=O)O)CC1` (stereo not given), the Potency result is “inactive”.
Take `Cc1cccc(OCCOc2cccc(C)c2)c1`: the Potency result was “inactive”.
On to `O=C(O)c1cn(C2CC2)c2cc(Cl)c(F)cc2c1=O`, for which the Potency entry is “inactive”.
As to `CCCCCCCCCCCCCCCBr`, the Potency entry was “inactive”.
In the case of `CC(C)c1ccccc1C(C)C`, the Potency result is “inactive”.
Turning to `CN(C)CC[C@@H](c1ccc(Br)cc1)c1ccccn1`, the Potency result is “inactive”.
The same measure, in the same setting: as for `O=C(O)C(c1ccc(Cl)cc1)c1ccc(Cl)cc1`, the entry is “inactive”; as for `C=C(C)C(=O)OC(C)C`, “inactive”; as for `Cc1cc(C)c(S(=O)(=O)O)cc1N=Nc1cc(S(=O)(=O)O)c2ccccc2c1O`, “inactive”.
Take `Cl/C(=C\n1cncn1)c1ccc(Cl)cc1Cl`: the Potency entry was “inactive”.
Same read-out and setting: as for `COCCO`, the entry is “inactive”.
Regarding `C#CCOC(=O)[C@@H](C)Oc1ccc(Oc2ncc(Cl)cc2F)cc1`, the Potency entry is “inactive”.
Regarding `Cc1cc(CC(=O)O)c(C)n1-c1ccc(Cl)cc1`, the Potency entry was “inactive”.
For the compound `CC(C)(C)c1cc(O)c(C(C)(C)C)cc1O`, the Potency entry is “inactive”.
For the compound `CC(=O)NCCCS(=O)(=O)O`, the Potency was 18.9 µM (active).
On to `CCN(CC)C(C)=O`, for which the Potency result is “inactive”.
Take `CC(CN)CCCN` (stereo not given): the Potency result is “inactive”.
The same measure, in the same setting: under `CN(c1nccc(=O)[nH]1)C1CCN(c2nc3ccccc3n2Cc2ccc(F)cc2)CC1` stands “inactive”; under `OCC1CC2CC1C1CCC(CO)C21` (stereo not given), “inactive”; under `OC(CCN1CCCCC1)(c1ccccc1)C1CCCCC1` (stereo not given), “inactive”.
The same measure, in the same setting: as for `CC(=O)OC/C=C/c1ccccc1`, the entry is “inactive”.
For `O=C(C(=O)c1ccc(Br)cc1)c1ccc(Br)cc1`, the cytotoxicity increase is -4.98% [at 15.8 µM].
